Source: PubChem BioAssay (EPA / NIEHS)
Records with an inconclusive call do not appear. The source made the active and inactive calls. The calls were made as follows, unless noted: active = hit-call score of the fitted dose curve at least 0.9, where 1 is the maximum; inconclusive = response in the unintended direction; inactive = score below 0.9.

Legend:
[1] = TOX21_p53_BLA_p2_viability: Viability Assessment in the Tox21 HCT-116 p53 Agonism Beta-lactamase Assay, Phase 2 (AID 2283591);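 also: compound exposure lasted 16 h at 37 °C; actives lower the ATP signal meaning cytotoxicity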
Method in brief: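 Cytotoxicity readout: CellTiter-Glo ATP luminescence, 30 min at room temperature, after the beta-lactamase read. Cells were HCT116 exposed 16 h at 37C to compounds pin-transferred at 217-fold dilution from DMSO stocks.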

[2] = molecular target: Cellular tumor antigen p53 (Homo sapiens) (UniProt P04637); assay: TOX21_p53_BLA_p2_ratio: Tox21 HCT-116 p53 Agonism Beta-lactamase Assay, Ratio, Phase 2 (AID 2283592)
Cellular tumor antigen p53 (Homo sapiens), sequence (P04637 whole entry, looked up): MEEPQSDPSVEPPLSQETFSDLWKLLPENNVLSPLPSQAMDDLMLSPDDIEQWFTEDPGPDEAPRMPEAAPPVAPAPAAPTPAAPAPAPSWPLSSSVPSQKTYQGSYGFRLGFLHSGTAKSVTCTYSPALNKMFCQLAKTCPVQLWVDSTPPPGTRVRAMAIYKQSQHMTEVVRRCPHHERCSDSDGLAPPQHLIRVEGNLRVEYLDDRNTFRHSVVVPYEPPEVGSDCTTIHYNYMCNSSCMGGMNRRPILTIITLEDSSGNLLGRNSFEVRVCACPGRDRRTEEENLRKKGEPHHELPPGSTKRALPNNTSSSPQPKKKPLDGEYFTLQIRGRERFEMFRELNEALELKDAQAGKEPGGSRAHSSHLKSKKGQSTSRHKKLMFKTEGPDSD
Method in brief: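 Ratio endpoint: beta-lactamase cleavage of CCF4-AM, blue (460 nm) over green (530 nm). HCT116 reporter line; 16 h treatment, 37C; substrate 2 h RT.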

[3] = TOX21_p53_BLA_p3_viability: Viability Assessment in the Tox21 HCT-116 p53 Agonism Beta-lactamase Assay, Phase 3 (AID 2283593);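 also: cells exposed to compound for 16 h before reading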
Method in brief: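 Cellular ATP was quantified by CellTiter-Glo luminescence, read after 30 min at room temperature. Beforehand, HCT116 cells (4000/well) received compound 5 h post-seeding, 217-fold diluted from DMSO, then incubated 16 h at 37C.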

[4] = molecular target: Cellular tumor antigen p53 (Homo sapiens) (UniProt P04637); assay: TOX21_p53_BLA_p3_ratio: Tox21 HCT-116 p53 Agonism Beta-lactamase Assay, Ratio, Phase 3 (AID 2283596)
Method in brief: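 Cells were seeded at 4000/well, rested 5 h at 37C, then dosed with DMSO compound solutions (217-fold dilution) for 16 h. CCF4-AM substrate was loaded for 2 h at room temperature, and the 460/530 nm emission ratio was fitted for gain of signal versus DMSO.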

[5] = molecular target: Cellular tumor antigen p53 (Homo sapiens) (UniProt P04637); assay: TOX21_p53_BLA_p5_ratio: Tox21 HCT-116 p53 Agonism Beta-lactamase Assay, Ratio, Phase 5 (AID 2283599)
Method in brief: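 Beta-lactamase reporter ratio (blue 460 nm over green 530 nm, 405 nm excitation) after 2 h CCF4-AM loading, in HCT-116 cells exposed 16 h at 37 C to compounds pinned at 217-fold dilution. Increases relative to DMSO baseline scored.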

[6] = TOX21_p53_BLA_p5_viability: Viability Assessment in the Tox21 HCT-116 p53 Agonism Beta-lactamase Assay, Phase 5 (AID 2283600)
Method in brief: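 Luciferase-coupled ATP quantitation of cells treated for 16 h (37C, 5% CO2) with test chemicals delivered in DMSO via a 217-fold dilution; 4000 cells/well; reagent incubated 30 min at room temperature before luminescence reading.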

[7] = molecular target: Cellular tumor antigen p53 (Homo sapiens) (UniProt P04637); assay: TOX21_p53_BLA_p4_ratio: Tox21 HCT-116 p53 Agonism Beta-lactamase Assay, Ratio, Phase 4 (AID 2283601)
Method in brief: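 Signal is the blue/green (460nm/530nm) ratio of cleaved versus uncleaved CCF4-AM substrate, read after 2 h substrate loading. Cells were HCT116 carrying the p53-responsive beta-lactamase reporter, dosed 16 h at 37C, 5% CO2; CellTiter-Glo measured in parallel.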

[8] = UKN5_HCS_SBAD2_cell_viability: Viability Assessment in the University of Konstanz (UKN) Leist Lab Neurite Outgrowth Assay in human iPSC-derived immature Dorsal Root Ganglia Neurons (UKN5) (AID 2284056; active = hit-call score of the fitted dose curve at least 0.9, where 1 is the maximum; inactive = score below 0.9)
Method in brief: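 iPSC-derived immature peripheral neurons (SBAD2) seeded on Matrigel with CHIR99021, SU5402 and DAPT, dosed 1 h later for 24 h. Viability from Hoechst H-33342 and calcein-AM live staining, high-content imaging; bidirectional fit versus DMSO.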

[9] = UKN5_HCS_SBAD2_neurite_outgrowth: University of Konstanz (UKN) Leist Lab Neurite Outgrowth Assay in human iPSC-derived immature Dorsal Root Ganglia Neurons (UKN5) (AID 2284070; active = hit-call score of the fitted dose curve at least 0.9, where 1 is the maximum; inactive = score below 0.9); conditions: actives raise or lower the signal
Method in brief: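 Neurite outgrowth is quantified as calcein-AM-labelled neurite area in human iPSC-derived peripheral neurons treated for 24 h, starting 1 h after plating in medium with CHIR99021 (1.5 uM), SU5402 (5 uM) and DAPT (5 uM).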

[10] = UKN2_HCS_IMR90_neural_migration: University of Konstanz (UKN) Leist Lab Neural Crest Cell Migration Assay in human induced IMR90 Pluripotent Stem Cells (UKN2) (AID 2284204; active = hit-call score of the fitted dose curve at least 0.9, where 1 is the maximum; inactive = score below 0.9); conditions: actives raise or lower the signal
Method in brief: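 High-content imaging of calcein-AM and Hoechst stained cells quantifies migration into a stopper-defined gap after 24 h compound exposure. Neural crest cells from IMR90 iPSC migrated 24 h in EGF/FGF N2-S medium before dosing; DMSO baseline.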

[11] = UKN4_HCS_LUHMES_neurite_outgrowth: University of Konstanz (UKN) Leist Lab Neurite Outgrowth Assay in human LUHMES cells (UKN4) (AID 2284206; active = hit-call score of the fitted dose curve at least 0.9, where 1 is the maximum; inactive = score below 0.9); conditions: actives raise or lower the signal
Method in brief: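 Neurite area in dopaminergic-model LUHMES neurons is measured by high-content imaging of calcein-AM after 24 h treatment starting shortly after day-2 replating; Hoechst staining tracks viability.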

[12] = IUF_NPC1b_proliferation_BrdU_72hr: Leibniz Research Institute for Environmental Medicine (IUF) 72-hour Neural Progenitor Cell Bromodeoxyuridine (BrdU) Proliferation Assay (NPC1b) (AID 2284207; active = hit-call score of the fitted dose curve at least 0.9, where 1 is the maximum; inactive = score below 0.9)
Method in brief: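 Human fetal cortex-derived (GW 16-19) neural progenitor spheres, 0.25-0.35 mm, one per well in EGF/FGF proliferation medium, exposed to compound for 72 h at 37C, pH 7.2-7.6. BrdU incorporation over the final 16 h read by luminescence ELISA, relative to DMSO.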

[13] = IUF_NPC1a_proliferation_area_72hr: Leibniz Research Institute for Environmental Medicine (IUF) 72-hour Neural Progenitor Cell Proliferation Area Assay (NPC1a) (AID 2284208; active = hit-call score of the fitted dose curve at least 0.9, where 1 is the maximum; inactive = score below 0.9)
Method in brief: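 Read-out: increase in sphere area over 72 h by automated phase-contrast imaging, fitted in positive direction versus DMSO baseline. One hNPC sphere (0.25-0.35 mm) per well in EGF/FGF medium; growth-factor withdrawal served as positive control.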

[14] = IUF_NPC1_viability_72hr: Viability Assessment at 72 hours in the Leibniz Research Institute for Environmental Medicine (IUF) Neural Progenitor Cell Proliferation Assay (NPC1) (AID 2284209; active = hit-call score of the fitted dose curve at least 0.9, where 1 is the maximum; inactive = score below 0.9)
Method in brief: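 Three-day continuous exposure of human neural progenitor spheres under EGF/FGF-driven proliferation; cell viability scored by alamar blue signal versus DMSO.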

[15] = UKN4_HCS_LUHMES_cell_viability: Viability Assessment in the University of Konstanz (UKN) Leist Lab Neurite Outgrowth Assay in human LUHMES cells (UKN4) (AID 2284232; active = hit-call score of the fitted dose curve at least 0.9, where 1 is the maximum; inactive = score below 0.9)
Method in brief: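 Measured in replated, 2-day-differentiated LUHMES cells treated 24 h; stained 30 min with H-33342 and calcein-AM before high-content imaging.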

[16] = UKN2_HCS_IMR90_cell_viability: Viability Assessment in the University of Konstanz (UKN) Leist Lab Neural Crest Cell Migration Assay in human induced IMR90 Pluripotent Stem Cells (UKN2) (AID 2284233; active = hit-call score of the fitted dose curve at least 0.9, where 1 is the maximum; inactive = score below 0.9;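 also: cells exposed to compound for 24 h after a 24 h migration phase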)
Method in brief: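 After calcein-AM/Hoechst staining, viability is quantified by high-content fluorescence imaging, relative to DMSO, in iPSC (IMR90)-derived neural crest cells. Exposure lasts 24 h, starting after a 24 h migration period on PLO/laminin/fibronectin coating.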

[17] = IUF_NPC2c_oligodendrocyte_migration_120hr: Leibniz Research Institute for Environmental Medicine (IUF) 120-hour Neural Progenitor Cell Migration Assay for Oligodendrocyte Migration (NPC2c) (AID 2284297; active = hit-call score of the fitted dose curve at least 0.9, where 1 is the maximum; inactive = score below 0.9;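 also: O4-positive oligodendrocyte migration distance divided by radial glia migration distance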)
Method in brief: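 Human fetal cortex-derived neural progenitor spheres (0.3 mm) were plated on poly-D-lysine/laminin in N2 differentiation medium and exposed to 7 concentrations for 120 h, with half-medium renewal at day 3. Oligodendrocyte migration distance was normalized to radial glia migration, relative to DMSO.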

[18] = IUF_NPC2a_radial_glia_migration_120hr: Leibniz Research Institute for Environmental Medicine (IUF) 120-hour Neural Progenitor Cell Migration Assay for Radial Glia Migration (NPC2a) (AID 2284298; active = hit-call score of the fitted dose curve at least 0.9, where 1 is the maximum; inactive = score below 0.9)
Method in brief: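 Single 0.3 mm primary human fetal-cortex (GW 16-19) NPC spheres were plated on poly-D-lysine/laminin in N2 differentiation medium and exposed from day 0 for 120 h, half-medium refreshed day 3. Migration distance came from Hoechst nuclei-density imaging, relative to DMSO.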

[19] = IUF_NPC2a_radial_glia_migration_72hr: Leibniz Research Institute for Environmental Medicine (IUF) 72-hour Neural Progenitor Cell Migration Assay for Radial Glia Migration (NPC2a) (AID 2284299; active = hit-call score of the fitted dose curve at least 0.9, where 1 is the maximum; inactive = score below 0.9)
Method in brief: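 Spheres of human primary neural progenitors migrate on poly-D-lysine/laminin under compound exposure at 37C, 5% CO2. The 72 h radial glia migration distance comes from brightfield images, measured manually.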

[20] = IUF_NPC2b_neuronal_migration_120hr: Leibniz Research Institute for Environmental Medicine (IUF) 120-hour Neural Progenitor Cell Migration Assay for Neuron Migration (NPC2b) (AID 2284300; active = hit-call score of the fitted dose curve at least 0.9, where 1 is the maximum; inactive = score below 0.9)
Method in brief: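 Primary human fetal cortex neural progenitor spheres (0.3 mm) plated on poly-D-lysine/laminin in N2 differentiation medium, exposed 120 h with half-medium refresh at day 3. TUBB3-stained neuron distance from sphere core, normalized to radial glia migration, versus DMSO.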

[21] = IUF_NPC3_neuronal_differentiation_120hr: Leibniz Research Institute for Environmental Medicine (IUF) 120-hour Neuronal Differentiation Assay (NPC3) (AID 2284301; active = hit-call score of the fitted dose curve at least 0.9, where 1 is the maximum; inactive = score below 0.9)
Method in brief: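 Value is percent TUBB3-positive neurons among Hoechst-stained nuclei in the migration area, scored by trained CNN after 120 h differentiation. Primary hNPC spheres on poly-D-lysine/laminin, N2 medium, continuous dosing from day 0, half-refeed day 3; DMSO reference.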

[22] = IUF_NPC4_neurite_area_120hr: Leibniz Research Institute for Environmental Medicine (IUF) 120-hour Neuronal Morphology Assay for Neurite Area (NPC4) (AID 2284305)
Method in brief: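 Neurite area (pixels, nuclei excluded) of TUBB3-positive neurons from hNPC spheres differentiating 5 days under continuous exposure at 37 C, 5% CO2. High-content imaging; loss of signal versus DMSO control across 7 concentrations.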

[23] = IUF_NPC2-5_cytotoxicity_72hr: Cytotoxicity Assessment at 72 hours in the Leibniz Research Institute for Environmental Medicine (IUF) Neural Progenitor Cell Migration and Differentiation Assay for Cytotoxicity (NPC2-5) (AID 2284306);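 also: LDH release into supernatant measured by resorufin fluorescence marking membrane damage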
Method in brief: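 Membrane-integrity cytotoxicity at 72 h, read as LDH-driven resorufin fluorescence in supernatant. hNPC spheres from fetal cortex differentiate on coated plates in N2 medium, 37C, 5% CO2; seven serial compound concentrations plus solvent control (DMSO ≤0.1%).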

[24] = IUF_NPC2-5_cytotoxicity_120hr: Cytotoxicity Assessment at 120 hours in the Leibniz Research Institute for Environmental Medicine (IUF) Neural Progenitor Cell Migration and Differentiation Assay (NPC2-5) (AID 2284307);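 also: LDH released into supernatant as membrane damage marker via resorufin fluorescence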
Method in brief: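 Human fetal neural progenitor spheres (0.3 mm, GW 16-19 cortex) were plated on poly-D-lysine/laminin in N2 differentiation medium and exposed for 120 h, with half-medium refresh at day 3. LDH release into supernatant was read by resorufin fluorescence.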

[25] = IUF_NPC2-5_cell_number_120hr: Cell Number Assessment at 120 hours in the Leibniz Research Institute for Environmental Medicine (IUF) Neural Progenitor Cell Migration and Differentiation Assay (NPC2-5) (AID 2284308; active = hit-call score of the fitted dose curve at least 0.9, where 1 is the maximum; inactive = score below 0.9;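 also: count of Hoechst-stained nuclei in migration zone around plated human neural progenitor spheres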)
Method in brief: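 Primary human fetal neural progenitor spheres (GW 16-19, 0.3 mm) plated on poly-D-lysine/laminin in N2 differentiation medium, exposed from day 0 for 120 h with half-medium refresh at day 3; Hoechst-positive nuclei counted in migration area versus DMSO control.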

[26] = IUF_NPC2-5_viability_120hr: Viability Assessment at 120 hours in the Leibniz Research Institute for Environmental Medicine (IUF) Neural Progenitor Cell Migration and Differentiation Assay (NPC2-5) (AID 2284312; active = hit-call score of the fitted dose curve at least 0.9, where 1 is the maximum; inactive = score below 0.9)
Method in brief: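 Alamar blue resorufin fluorescence read after 5 days of differentiation, with compound present from day 0 and replenished at day 3. Primary hNPC spheres on laminin-coated plates, 37C; seven concentrations plus solvent control, fitted against DMSO.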

[27] = IUF_NPC1_cytotoxicity_72hr: Cytotoxicity Assessment at 72 hours in the Leibniz Research Institute for Environmental Medicine (IUF) Neural Progenitor Cell Proliferation Assay (NPC1) (AID 2284332);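 also: rising LDH signal means more cytotoxicity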
Method in brief: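 Readout is fluorescence from LDH-dependent resazurin conversion, sampled from culture medium after compound contact lasting 72 h. Each well holds one 0.25-0.35 mm human progenitor sphere kept at 37C, 5% CO2 with EGF and FGF.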

Measured: AC50

OCCSCSCCO
inactive: [1] | [2] | [3] | [4] | [5] | [6] | [7]

CNC1(c2ccccc2Cl)CCCCC1=O (centres undefined)
active: [11] 34.1 µM | [21] 74.2 µM | [24] 1.48 µM
inactive: all other assays above
